Experimental data published in PubChem BioAssay AID1345083 (National Center for Advancing Translational Sciences (NCATS), 2018).
Among all 94,000 compounds or so, about 6,200 (6.6%) were called active. A call without a number means that no potency is given here. Roughly 31% stayed inconclusive and do not appear here. Calls follow the shape of the dose curve; as a rule, active = well fitted inhibition curve with a large enough effect; inconclusive = small, poorly fitted or top-dose-only effect; inactive = flat fitted curve, though single readings scatter. Many of the other results were omitted from the sample, so actives are more common in it than they were.

Test: Cytotoxic Profiling in HEK 293 Cell Line of Diverse Libraries Using Quantitative High-Throughput Screening; also: nearly all actives have a fitted effect of over 60% in size
Settings: HEK 293 viability, ATP luminescence (CellTiter-Glo), 48-72 h; series mostly up to 115 µM
Text: Cell-based phenotypic screening is a commonly used approach to discover biological pathways, novel drug targets, chemical probes and high-quality hit-to-lead molecules. Many hits identified from high-throughput screening campaign are ruled out through a series of follow-up potency, selectivity/specificity, and cytotoxicity assays. Prioritization of molecules with little or no cytotoxicity for a more in-depth downstream evaluation influence the future direction of projects, so cytotoxicity profiling of the screening libraries at early stage is essential for increasing the likelihood of candidate success. In this study, we analyzed results from a cell-based cytotoxicity screening campaign, comprising nearly 10,000 compounds in NCATS annotated libraries, and over 100,000 compounds in a diversity library, evaluated in four normal cell lines (HEK 293, NIH 3T3, CRL-7250 and HaCat) and a cancer cell line (KB 3-1, a HeLa subline) with overall screening outcomes, hit rates, pan-activity and selectivity. For the annotated library, we also examined the primary targets and mechanistic pathways regularly associated with cell death. To our knowledge, this is the first study to use high-throughput screening to profile large libraries for cytotoxicity assessment in both normal and cancer cell lines. In summary, the results generated here constitutes a valuable resource for the scientific community and provides insight on identifying cytotoxic compounds with particular mechanisms of action, and prioritizing compounds with suitable cytotoxicity profile for further evaluation.
HEK 293 cells were seeded into white 1536-well plates using a Multidrop Combi peristaltic dispenser (ThermoFisher, Waltham, MA) at a density of 250 cells/well in 5 uL of medium respectively. A pintool (Kalypsys) was used to transfer 23 nL of compound solution to the 1536-well assay plates. After 48 or 72 hr incubation at 37 degree Celsius, 5% CO2 and 95% humidity, 2.5 uL of CellTiter-Glo (Promega) was dispensed into each well using a dispenser (Aspect Automation, St. Paul, MN) with solenoid valves (Lee Valves, Westbrook CT). Plates were left at room temperature for 10 min before imaging the ATP-coupled luminescence using a ViewLux microplate imager (PerkinElmer, Waltham, MA).
Potency is read from the fitted curve at half-maximal effect.

Structure (SMILES) | Potency
Cc1cc(C[C@@H]2COC[C@@H]2NC(=O)C2CCN(C(=O)N(C)C)CC2)on1 | inactive
Cc1ccc(-c2cccc(CN3CCCC(NC(=O)c4ccc(C(F)(F)F)cc4)C3)c2)cc1Cl (centres undefined) | inactive
Cc1ccccc1C(=O)NCc1c[nH]c2ncccc12 | inactive
O=C(NCc1ccc(F)cc1)c1ccc2nnc(Cc3ccco3)n2c1 | inactive
O=C(N[C@@H]1CN(C(=O)c2ccc3nc[nH]c3c2)CC[C@@H]1CO)C1CC1 | inactive
CCN1CCN(C(=O)c2ccc3nnc(Cc4ccc(Cl)cc4)n3c2)CC1 | inactive
Cc1nn(-c2ccccc2)c2c1C(C)N(C1CCCN(C(=O)c3ccccn3)C1)C2=O (centres undefined) | inactive
O=C1CCN(C(=O)C2COc3ccccc3O2)CCOCCN1 (centres undefined) | inactive
CC(C)CC(=O)N1CCC(Oc2ccccc2-c2nc(C3CCOCC3)no2)C1 (centres undefined) | inactive
CC(C)(C)c1ccnc(N[C@H]2CO[C@H]3[C@@H]2OC[C@H]3OC(=O)Nc2cccc(C(F)(F)F)c2)n1 | 39.8 µM (active)
CN(Cc1csc(-c2ccccc2)n1)c1cc(C2CC(O)C2)nc(N)n1 (centres undefined) | 25.1 µM (active)
O=C(Cn1nc2n(c1=O)CCCCC2)N1CCc2ccccc21 | inactive
CN(C)S(=O)(=O)N1C[C@@H]2CC[C@H](C1)N(Cc1ccccc1C#N)C2 | inactive
COc1ccc(-c2ccc(C(=O)N3CCN(C(=O)c4cccc(Cl)c4)CC3)cc2)nn1 | inactive
Cc1cc(C[C@@H]2COC[C@@H]2NC(=O)CCCc2nc(-c3ccco3)no2)on1 | inactive
COC1CCC(C(=O)N2CCC3(CC2)OC(=O)N(Cc2ccccc2)C3(C)c2ccccc2)CC1 (centres undefined) | inactive
CC(C)(CC(=O)O)CC(=O)N[C@H]1CO[C@H]2[C@@H]1OC[C@@H]2Nc1nccc(-c2ccc3c(c2)OCO3)n1 | inactive
C[S+](=O)([O-])NC1CC2(CCN(Cc3ccc(O)cc3)CC2)c2ccccc21 (centres undefined) | inactive
COc1ccc(NC(=O)c2cc3c(N(C)Cc4ccccc4)nc(C)cn3n2)cc1F | inactive
NC(=O)[C@@H]1C[C@H](Oc2ccccc2)CN1C(=O)Cc1cccc(F)c1 | inactive
COC[C@@H]1CN(C(=O)c2ccc3ncccc3c2)C[C@H]1c1nc(C)no1 | inactive
O=C1CCN(Cc2ccc(C(F)(F)F)cc2)CCCOCCN1 | inactive
COc1cccc([S+](=O)([O-])N2CCC(C(=O)N3CCC(N4CCOCC4=O)CC3)CC2)c1 | inactive
O=C(c1ccccn1)N1CCCC(c2nc(CCOCC3CCOCC3)no2)C1 (centres undefined) | inactive
O=C(NCCOc1ccccc1)c1nc2c(o1)CCN(CC1CCCCC1)CC2 | 100 µM (active)
COCCC(=O)N1C[C@@H](COC)[C@H](c2nc(C)no2)C1 | inactive

Structure (SMILES) | Potency
O=C(NC1CCCCC1)[C@@H]1C[C@@H](O)CN1C1CCN(C(=O)c2ccncc2)CC1 | inactive
Cc1cccc(CC(=O)N2CCC(c3n[nH]c(=O)n3-c3ccccc3)CC2)c1 | inactive
O=C(c1ccc(F)cc1)N1CCC2(CC1)CC(OCC1CC1)CCO2 (centres undefined) | inactive
COc1ccc(C(=O)N2CCOC3(CCN(C(=O)CN)CC3)C2)cc1 | inactive
O=C(Nc1cccc(-n2cccn2)c1)C1CCCN(C2CCN(Cc3ccco3)CC2)C1 (centres undefined) | inactive
CN(C(=O)NCc1ccccc1)C1CCc2nn(CC3CC3)c(=O)n2CC1 (centres undefined) | inactive
COc1ccc(-c2ccccc2C(=O)N2CCC(NC(=O)Cc3ccc(F)cc3)CC2)nn1 | inactive
CC(C)Nc1ncc(C(=O)NC2CCCN(CCc3ccccc3)C2)cn1 (centres undefined) | inactive
O=C(N[C@H]1[C@H](O)[C@H](O)C[C@@H]1c1ccncc1)c1ccccn1 | inactive
COc1ccc(-c2noc(-c3nnn4c3COC(c3ccc(OC)cc3)C4)n2)cc1 (centres undefined) | inactive
O=C(CC1Cc2ccccc2C1)N1CCN(CCO)CC(O)C1 (centres undefined) | inactive
COc1ccc(NC(=O)N2CCC(CC(=O)NCc3ccccc3)C2)cc1OC (centres undefined) | inactive
CN1CCN(C(=O)c2ccc3c(c2)OCCO3)CC1=O | inactive
COc1ccc(NC(=O)N2CCCC(Cc3noc(-c4ccccc4)n3)C2)cc1 (centres undefined) | 35.5 µM (active)
CC(=O)N1CC(CO)C2(CCN(C(=O)c3ccccc3Cl)CC2)C1 (centres undefined) | inactive
CCN(CC)C1CCOC2(CCN(C(=O)c3ccncc3)CC2)C1 (centres undefined) | inactive
c1ccc2c(c1)CNC1(CCN(Cc3cccc4ccccc34)CC1)CO2 | 79.4 µM (active)
CNC(=O)[C@@H](Cc1ccccc1)N1CCC[C@H]1C(=O)NCC1CC1 | inactive
O=C(COc1ccc(F)cc1)N1CCC2(CC1)NCCc1c2[nH]c2ccccc12 | 44.7 µM (active)
COc1ccc(OCc2nc(C(=O)N3CCCC(C)(CO)C3)co2)cc1 (centres undefined) | inactive
O=C(NCc1nnc2n1C(C(=O)NCCc1ccc(Cl)cc1)CC2)c1ccc(Cl)cc1Cl (centres undefined) | inactive
COc1cccc(CC(=O)NCCC2CCN(C(=O)Nc3ccc(C)cc3)CC2)c1 | inactive
O=C(C1Cn2cccc2C(=O)N1Cc1ccccc1)N1CCOCC1 (centres undefined) | inactive
COCCN1C(=O)CS(=O)C12CCN(C(=O)NC1CCCC1)CC2 (centres undefined) | inactive
Cn1cnc(S(=O)(=O)N2CCOCCNC(=O)[C@@H]3CCC[C@@H]32)c1 | inactive
CC1=C[C@@H](CC#N)[C@H](C(C)C)C[C@H]1CC(=O)N1CCN(C)CC1 | inactive

Structure (SMILES) | Potency
O=C(c1ccc(F)cc1)N1CCC2(CC1)CCN(Cc1cccs1)c1ccccc1O2 | 44.7 µM (active)
COc1ccc(CN2CCCC(c3[nH]ccc3C(N)=O)C2)cc1Cn1ccnc1 (centres undefined) | inactive
Cc1nn(-c2ccccc2)c(C)c1CN1CCCC12Cc1ccccc1CNC2=O (centres undefined) | inactive
COc1ccccc1Nc1cnc2ccc(-c3ccc(OC)c(OC)c3)nn12 | 11.2 µM (active)
CSc1ccc(CNC(=O)c2noc(-c3ccc(C)cc3)n2)cc1 | inactive
Cc1noc([C@@H]2CC(F)(F)CN2C(=O)c2cc(C)on2)n1 | inactive
COc1ccc(OC)c(CNC(=O)CC2C(=O)NCCN2CC=C(C)C)c1 (centres undefined) | inactive
Cn1ccc(C(=O)N2C[C@H]3CN(C4CCOCC4)C[C@@]3(C(=O)O)C2)n1 | inactive
Cc1nc(C)c(C(=O)N2CCC(Oc3ccccc3-c3nc(-c4ccccc4)no3)C2)s1 (centres undefined) | 28.2 µM (active)
O=C(Nc1cccn2nc(C3CCC3)nc12)c1cccc(F)c1 | 39.8 µM (active)
COc1ccc(CCC(=O)N2C[C@@H](Oc3ccccc3)C[C@H]2C(=O)N2CCOCC2)cc1 | inactive
CC(C)N1C[C@H](O)C[C@H]1c1nnc2n1CCN(C(=O)c1ccccn1)CC2 | inactive
O=C(NCc1ccco1)C1CCCN(c2cnn(Cc3ccccc3)c(=O)c2)C1 (centres undefined) | inactive
Cn1cc(CN2CC[C@H](c3nnc(-c4cccnc4)o3)C2)c2ccccc21 | inactive
COc1cc2c(cc1C(=O)N1CCC3(CCCN(C)C3=O)C1)CCC2 (centres undefined) | inactive
COc1cc(-c2ccccc2C#N)cc(OC)c1OC | inactive
CCn1ccc(C(=O)N2CCCN(S(=O)(=O)c3ccccc3)CCC(=O)NCC2)n1 | inactive
C=CCNC(=O)N1CC[C@@H](CC(=O)O)[C@@H](CC2=NCCc3ccc(C)cc32)C1 | inactive
Cc1noc(C)c1[S+](=O)([O-])N1CCC(C(=O)N2CCC(c3nc4ccncc4[nH]3)C2)CC1 (centres undefined) | inactive
O=[S+]1([O-])NC2(CCN(Cc3ccccc3)CC2)COc2ccccc21 | inactive
Cc1oc(-c2cccc(Oc3ccccc3)c2)nc1CN1CCOC(CCN)C1 (centres undefined) | 28.2 µM (active)
Cc1ncsc1C(=O)N1CCC2(CC1)OC(=O)N(Cc1ncccn1)C2(C)c1ccccc1 (centres undefined) | inactive
Cc1ccc(NC(=O)c2cc(C(C)(C)C)nc3c2cnn3C)cc1 | 79.4 µM (active)
COC(=O)c1c(NC(=O)c2ccccc2)c2cc(NC(C)C)cnc2n1CC1CCCO1 (centres undefined) | inactive
N[C@@H]1CCN(Cc2cccc(Oc3ccc(F)cc3)c2)C[C@H]1O | 79.4 µM (active)
O=C(NCc1ccc(Cl)nc1)c1cn2c(n1)CN([S+](=O)([O-])c1cccc(C(F)(F)F)c1)CC2 | inactive

Structure (SMILES) | Potency
O=C(c1cccc(Br)c1)N1CCN(C2CCN(Cc3ccccn3)C2=O)CC1 (centres undefined) | inactive
COc1cccc(C(=O)N2CCc3nc(C(C)C)nc(-c4ccc(Cl)cc4)c3C2)c1 | 89.1 µM (active)
O=C(NCc1ccccc1Cl)c1cn2cc(-c3ccc(C(F)(F)F)cc3)sc2n1 | inactive
COc1ccc(CNC(=O)Cn2cccc2-c2nc(-c3ccc(F)cc3)no2)cc1 | inactive
COc1ccc(CN2CCc3ncc(C(=O)Nc4ccccc4C)n3CC2)cn1 | inactive
NCC(=O)N1Cc2ccccc2CC2(CCCCN2CC2CCOCC2)C1 (centres undefined) | inactive
CC1(C)[C@H](Cc2cc(CC3CCCCC3)on2)C[C@@H]1NC(=O)C1CCC1 | 35.5 µM (active)
C[C@H](C(=O)N1Cc2ccccc2CC2(CCN(Cc3ccncc3)CC2)C1)c1ccccc1 | 50.1 µM (active)
Cc1ccc(S(=O)(=O)N(C)Cc2ccccc2C(F)(F)F)cc1 | 70.8 µM (active)
Cc1cnc(CC2CCN(S(=O)(=O)c3ccc(C#N)cc3)C2)n1Cc1ccccc1 (centres undefined) | 44.7 µM (active)
COc1ccccc1-c1cccc(C(=O)N2CCC[C@H]2C(=O)N(C)C)c1 | inactive
O=C(O)C[C@@H]1CCN(C(=O)C2CCCCC2)C[C@@H]1CCN1CCN(c2ccccc2)CC1 | inactive
CCn1nc(C)cc1C(=O)N1C[C@H]2OC(=O)N(CCCN3CCOCC3)[C@H]2C1 | inactive
COc1cccc(CC(=O)N2CCC(CC3CC3)(NC(=O)c3ccccc3)CC2)c1 | inactive
Fc1ccc(CN2CCOC[C@H]2c2ncc(-c3cccnc3)[nH]2)cc1 | inactive
COc1ccc(CNC(=O)[C@@H]2Cc3cn(Cc4ccncc4)c4cccc(c34)[C@H](CC(C)C)N2)cc1 | 39.8 µM (active)
CC1=C[C@@H](CNS(=O)(=O)c2cccc(C#N)c2)[C@H](C(C)C)C[C@H]1CC(=O)N(C)Cc1cccnc1 | 39.8 µM (active)
CC1=C[C@@H](CNC2CC2)[C@H](C(C)C)C[C@H]1Cc1nnc(-c2ccc(C)cc2)o1 | 50.1 µM (active)
O=C(NC1CCCc2c1[nH]c1c(Cl)cccc21)c1ccco1 (centres undefined) | 44.7 µM (active)
CN1CCN(C2CCOC3(CCN(S(=O)(=O)c4cn(C)cn4)CC3)C2)CC1 (centres undefined) | inactive
Cc1cc(C(=O)N2C[C@@H](COCC(N)=O)[C@H](c3ccncc3)C2)c(C)o1 | inactive
Cc1cccc(-c2cccc(NC(=O)C3CCCN(C(=O)CC(F)(F)F)C3)c2)c1 (centres undefined) | 31.6 µM (active)
COCC1CN(C(C)=O)CC12CCN(Cc1cccc(C#N)c1)CC2 (centres undefined) | inactive
CN(C)[C@@H]1[C@@H](NC(=O)CCn2cnc3ccccc3c2=O)[C@H]2CCO[C@H]21 | inactive
COc1ccc(C(=O)N2CCC(n3cc(-c4nc(C)no4)nn3)CC2)c(OC)c1 | inactive
COCCOCC(=O)N1CCC2(CC1)c1[nH]c3ccc(OC)cc3c1CCN2C | inactive
